# According to article PMC7862700, “An all-to-all approach to the identification of sequence-specific readers for epigenetic DNA modifications on cytosine”:
# Legend:
# Assay in all cases: DAPPL (digital affinity profiling via proximity ligation, sequencing); 10 mM Tris-HCl pH 7.5, 50 mM NaCl, 1 mM DTT, 4% glycerol, room temperature, 30 min; GST-TFs on glutathione beads, 16-mer random dsDNA library, 0.1% formaldehyde crosslink after washing; high values mean tight binding
# Conditions in all cases: protein: recombinant; tags: N-terminal GST; dsDNA, one strand shown
# [1] = target: T1, FLI1 (Homo sapiens, UniProt Q01543 1-452)
# T1 sequence: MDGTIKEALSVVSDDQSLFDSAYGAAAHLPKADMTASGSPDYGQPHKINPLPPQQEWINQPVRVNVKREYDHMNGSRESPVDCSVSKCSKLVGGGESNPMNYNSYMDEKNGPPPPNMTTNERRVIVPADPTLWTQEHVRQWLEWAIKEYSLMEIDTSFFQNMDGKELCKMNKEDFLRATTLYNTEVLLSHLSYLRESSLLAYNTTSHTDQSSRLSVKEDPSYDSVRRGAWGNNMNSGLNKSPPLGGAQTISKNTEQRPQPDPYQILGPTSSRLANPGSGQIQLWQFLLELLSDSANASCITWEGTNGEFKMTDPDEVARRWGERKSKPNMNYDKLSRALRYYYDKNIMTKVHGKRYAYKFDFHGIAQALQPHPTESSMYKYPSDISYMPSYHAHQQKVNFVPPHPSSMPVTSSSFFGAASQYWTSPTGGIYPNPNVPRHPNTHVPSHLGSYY
# How it was run: (§1)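 After expression in yeast as GST fusions, human transcription factors were bound to glutathione beads, DNA-barcoded and mixed with a tag-only sample. The pools were incubated with 200 nmole of a 16-mer random double-stranded DNA library in Tris/NaCl/DTT/glycerol buffer (30 min, room temperature), washed and crosslinked with 0.1% formaldehyde. Proximity ligation with BsaI/T4 ligase ran for 1 h at 37 °C, before PCR amplification and sequencing on an Illumina NextSeq500. Binding signal is a hexamer's read frequency for a factor divided by its frequency for the tag-only sample.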
# [2] = target: T2, ELK1 (Homo sapiens, UniProt P19419 1-428)
# T2 sequence: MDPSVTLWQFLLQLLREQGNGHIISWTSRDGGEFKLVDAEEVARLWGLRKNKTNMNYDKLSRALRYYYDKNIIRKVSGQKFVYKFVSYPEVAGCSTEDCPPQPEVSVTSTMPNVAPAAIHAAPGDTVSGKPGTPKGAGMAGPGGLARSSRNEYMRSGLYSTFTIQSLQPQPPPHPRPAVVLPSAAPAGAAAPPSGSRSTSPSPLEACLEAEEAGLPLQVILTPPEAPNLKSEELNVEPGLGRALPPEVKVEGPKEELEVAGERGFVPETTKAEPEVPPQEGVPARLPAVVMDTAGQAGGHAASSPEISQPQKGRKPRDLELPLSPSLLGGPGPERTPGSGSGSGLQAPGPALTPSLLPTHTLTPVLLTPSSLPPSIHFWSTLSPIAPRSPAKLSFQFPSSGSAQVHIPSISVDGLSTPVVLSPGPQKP
# How it was run: as §1
# [3] = target: T3, GABPA (Homo sapiens, UniProt Q06546 1-454)
# T3 sequence: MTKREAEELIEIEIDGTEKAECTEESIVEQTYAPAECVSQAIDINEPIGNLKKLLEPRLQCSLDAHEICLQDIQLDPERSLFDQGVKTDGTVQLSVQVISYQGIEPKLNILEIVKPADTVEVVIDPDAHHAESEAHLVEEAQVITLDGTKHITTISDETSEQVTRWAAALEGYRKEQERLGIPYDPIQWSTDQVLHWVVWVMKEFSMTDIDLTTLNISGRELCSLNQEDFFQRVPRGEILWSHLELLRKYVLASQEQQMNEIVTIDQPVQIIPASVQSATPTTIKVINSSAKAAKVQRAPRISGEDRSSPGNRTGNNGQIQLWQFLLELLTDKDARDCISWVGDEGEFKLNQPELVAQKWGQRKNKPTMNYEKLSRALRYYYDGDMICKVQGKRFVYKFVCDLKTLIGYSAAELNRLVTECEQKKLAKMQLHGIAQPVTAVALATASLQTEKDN
# How it was run: as §1
# [4] = target: T4, ERG (Homo sapiens, UniProt P11308 1-479)
# T4 sequence: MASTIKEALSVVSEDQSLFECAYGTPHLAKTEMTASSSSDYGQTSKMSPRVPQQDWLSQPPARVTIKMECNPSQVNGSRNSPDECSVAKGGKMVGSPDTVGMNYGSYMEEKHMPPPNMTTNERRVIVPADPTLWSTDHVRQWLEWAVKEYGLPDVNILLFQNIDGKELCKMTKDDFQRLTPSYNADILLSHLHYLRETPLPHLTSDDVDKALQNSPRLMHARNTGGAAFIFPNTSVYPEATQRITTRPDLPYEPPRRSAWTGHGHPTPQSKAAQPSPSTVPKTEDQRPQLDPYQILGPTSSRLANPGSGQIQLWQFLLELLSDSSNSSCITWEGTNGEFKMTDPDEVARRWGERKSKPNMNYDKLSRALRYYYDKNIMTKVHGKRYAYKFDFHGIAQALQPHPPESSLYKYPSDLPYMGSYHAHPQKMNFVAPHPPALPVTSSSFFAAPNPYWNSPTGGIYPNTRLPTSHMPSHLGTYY
# How it was run: as §1
# [5] = target: ELF1 (Homo sapiens, UniProt P32519 1-619)
# How it was run: as §1
# [6] = target: T5, EHF (Homo sapiens, UniProt Q9NZC4 1-300)
# T5 sequence: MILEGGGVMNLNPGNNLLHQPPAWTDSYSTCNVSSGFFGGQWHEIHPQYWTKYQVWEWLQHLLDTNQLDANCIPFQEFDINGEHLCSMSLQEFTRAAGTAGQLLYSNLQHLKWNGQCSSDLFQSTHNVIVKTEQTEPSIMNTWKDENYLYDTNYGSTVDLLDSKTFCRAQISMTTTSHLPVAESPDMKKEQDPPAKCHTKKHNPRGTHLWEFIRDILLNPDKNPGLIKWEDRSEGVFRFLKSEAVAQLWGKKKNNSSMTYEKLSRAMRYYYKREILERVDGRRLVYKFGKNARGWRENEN
# How it was run: as §1
# [7] = target: SPI1 (Homo sapiens, UniProt P17947 1-270)
# How it was run: as §1
# [8] = target: SPIB (Homo sapiens, UniProt Q01892 1-262)
# How it was run: as §1
# [9] = target: T6, ELK3 (Homo sapiens, UniProt P41970 1-407)
# T6 sequence: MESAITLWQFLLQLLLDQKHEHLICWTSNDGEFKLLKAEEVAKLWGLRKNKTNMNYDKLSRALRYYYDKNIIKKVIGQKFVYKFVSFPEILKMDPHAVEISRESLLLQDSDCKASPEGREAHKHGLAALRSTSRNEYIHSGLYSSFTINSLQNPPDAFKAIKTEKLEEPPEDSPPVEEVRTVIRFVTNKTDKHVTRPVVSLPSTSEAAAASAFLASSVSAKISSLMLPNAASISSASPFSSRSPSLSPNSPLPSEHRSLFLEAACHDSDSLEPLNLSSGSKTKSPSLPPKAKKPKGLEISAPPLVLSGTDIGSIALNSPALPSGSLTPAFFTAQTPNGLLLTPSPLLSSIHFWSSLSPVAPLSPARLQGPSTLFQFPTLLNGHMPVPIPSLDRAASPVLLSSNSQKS
# How it was run: as §1
# [10] = target: T7, FEV (Homo sapiens, UniProt Q99581 1-238)
# T7 sequence: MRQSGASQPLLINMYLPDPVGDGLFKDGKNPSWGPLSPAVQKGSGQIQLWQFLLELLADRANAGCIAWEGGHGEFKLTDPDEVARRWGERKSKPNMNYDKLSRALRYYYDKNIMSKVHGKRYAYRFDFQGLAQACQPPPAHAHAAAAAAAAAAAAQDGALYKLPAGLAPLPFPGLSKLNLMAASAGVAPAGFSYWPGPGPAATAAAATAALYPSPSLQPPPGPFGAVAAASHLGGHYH
# How it was run: as §1
# [11] = target: ETV5 (Homo sapiens, UniProt P41161 1-510)
# How it was run: as §1
# [12] = target: T8, SPIC (Homo sapiens, UniProt Q8N5J4 1-248)
# T8 sequence: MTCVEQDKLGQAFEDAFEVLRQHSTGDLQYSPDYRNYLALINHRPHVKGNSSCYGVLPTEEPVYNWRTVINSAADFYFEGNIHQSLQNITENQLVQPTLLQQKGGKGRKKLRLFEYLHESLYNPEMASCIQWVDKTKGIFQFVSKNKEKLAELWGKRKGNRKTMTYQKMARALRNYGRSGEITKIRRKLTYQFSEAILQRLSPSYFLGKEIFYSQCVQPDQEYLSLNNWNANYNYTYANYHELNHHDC
# How it was run: as §1
# [13] = target: ELF4 (Homo sapiens, UniProt Q99607 1-663)
# How it was run: as §1
# [14] = target: T9, ELK4 (Homo sapiens, UniProt P28324-2 1-405)
# T9 sequence: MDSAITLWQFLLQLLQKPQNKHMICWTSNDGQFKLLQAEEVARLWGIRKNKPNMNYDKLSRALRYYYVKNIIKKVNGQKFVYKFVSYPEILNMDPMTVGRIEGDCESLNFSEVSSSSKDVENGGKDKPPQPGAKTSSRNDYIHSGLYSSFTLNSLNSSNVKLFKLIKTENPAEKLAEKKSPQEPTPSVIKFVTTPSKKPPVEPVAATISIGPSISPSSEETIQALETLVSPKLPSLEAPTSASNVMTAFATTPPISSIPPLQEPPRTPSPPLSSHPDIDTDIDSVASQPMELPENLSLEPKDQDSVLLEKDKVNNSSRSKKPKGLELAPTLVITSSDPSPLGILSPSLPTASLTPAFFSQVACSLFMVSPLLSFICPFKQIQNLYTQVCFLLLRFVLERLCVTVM
# How it was run: as §1
# [15] = target: T10, ETV2 (Homo sapiens, UniProt O00321 1-342)
# T10 sequence: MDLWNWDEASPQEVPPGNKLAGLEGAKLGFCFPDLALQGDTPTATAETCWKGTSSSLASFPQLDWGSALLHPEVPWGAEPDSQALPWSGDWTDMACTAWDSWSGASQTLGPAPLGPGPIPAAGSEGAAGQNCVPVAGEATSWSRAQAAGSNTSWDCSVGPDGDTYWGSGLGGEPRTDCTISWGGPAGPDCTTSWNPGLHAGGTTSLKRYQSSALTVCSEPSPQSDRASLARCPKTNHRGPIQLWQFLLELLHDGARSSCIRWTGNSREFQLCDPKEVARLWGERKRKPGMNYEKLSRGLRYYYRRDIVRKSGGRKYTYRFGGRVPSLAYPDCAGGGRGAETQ
# How it was run: as §1
# [16] = target: T11, ELF3 (Homo sapiens, UniProt P78545 1-371)
# T11 sequence: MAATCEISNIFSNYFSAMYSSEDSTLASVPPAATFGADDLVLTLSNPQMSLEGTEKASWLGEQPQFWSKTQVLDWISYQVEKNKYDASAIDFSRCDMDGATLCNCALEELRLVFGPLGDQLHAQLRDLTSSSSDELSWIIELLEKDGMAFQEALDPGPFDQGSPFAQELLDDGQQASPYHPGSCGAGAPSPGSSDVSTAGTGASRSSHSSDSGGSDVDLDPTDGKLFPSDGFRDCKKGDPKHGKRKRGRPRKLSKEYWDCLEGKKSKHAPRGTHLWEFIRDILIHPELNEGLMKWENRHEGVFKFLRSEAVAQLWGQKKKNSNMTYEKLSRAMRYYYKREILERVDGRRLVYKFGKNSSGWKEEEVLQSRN
# How it was run: as §1
# [17] = target: ETV1 (Homo sapiens, UniProt P50549 1-477)
# How it was run: as §1
# Chain of SPIB (Q01892 whole entry): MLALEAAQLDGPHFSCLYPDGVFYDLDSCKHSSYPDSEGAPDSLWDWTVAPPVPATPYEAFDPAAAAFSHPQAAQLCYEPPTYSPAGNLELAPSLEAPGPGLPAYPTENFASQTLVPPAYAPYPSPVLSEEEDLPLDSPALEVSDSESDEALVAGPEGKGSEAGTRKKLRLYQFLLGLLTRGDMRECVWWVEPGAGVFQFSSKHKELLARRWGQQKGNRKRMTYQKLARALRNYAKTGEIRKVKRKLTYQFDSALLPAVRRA
# Chain of ETV1 (P50549 whole entry): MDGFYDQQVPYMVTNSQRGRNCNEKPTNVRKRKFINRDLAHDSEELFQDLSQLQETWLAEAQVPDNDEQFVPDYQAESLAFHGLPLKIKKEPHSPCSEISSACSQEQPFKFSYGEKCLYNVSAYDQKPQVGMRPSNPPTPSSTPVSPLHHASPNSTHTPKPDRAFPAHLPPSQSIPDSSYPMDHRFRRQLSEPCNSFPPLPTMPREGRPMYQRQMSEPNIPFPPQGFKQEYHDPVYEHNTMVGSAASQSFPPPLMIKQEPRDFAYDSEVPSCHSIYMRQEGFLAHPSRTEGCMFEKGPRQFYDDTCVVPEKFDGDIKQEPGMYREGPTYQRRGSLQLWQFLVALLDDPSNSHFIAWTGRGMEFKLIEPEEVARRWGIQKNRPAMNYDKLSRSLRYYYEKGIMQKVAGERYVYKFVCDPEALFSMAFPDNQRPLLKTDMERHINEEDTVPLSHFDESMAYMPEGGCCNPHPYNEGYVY
# Chain of ELF4 (Q99607 whole entry): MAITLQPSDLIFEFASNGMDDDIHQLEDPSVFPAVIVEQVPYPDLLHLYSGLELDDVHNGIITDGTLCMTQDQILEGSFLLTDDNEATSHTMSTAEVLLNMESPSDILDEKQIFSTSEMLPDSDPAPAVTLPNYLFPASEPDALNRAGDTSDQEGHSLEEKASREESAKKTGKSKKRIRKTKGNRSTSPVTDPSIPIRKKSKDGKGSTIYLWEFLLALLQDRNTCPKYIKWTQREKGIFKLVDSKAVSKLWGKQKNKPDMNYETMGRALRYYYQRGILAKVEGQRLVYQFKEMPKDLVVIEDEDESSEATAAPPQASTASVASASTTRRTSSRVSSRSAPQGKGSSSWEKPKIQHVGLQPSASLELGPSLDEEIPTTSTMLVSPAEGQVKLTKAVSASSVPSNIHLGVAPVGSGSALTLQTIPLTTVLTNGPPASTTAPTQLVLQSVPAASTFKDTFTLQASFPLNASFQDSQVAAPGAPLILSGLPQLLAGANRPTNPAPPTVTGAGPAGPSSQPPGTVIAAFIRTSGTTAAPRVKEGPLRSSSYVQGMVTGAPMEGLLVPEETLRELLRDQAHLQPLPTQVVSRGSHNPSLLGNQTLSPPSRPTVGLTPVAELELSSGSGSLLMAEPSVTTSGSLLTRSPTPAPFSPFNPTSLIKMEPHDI
# Chain of ELF1 (P32519 whole entry): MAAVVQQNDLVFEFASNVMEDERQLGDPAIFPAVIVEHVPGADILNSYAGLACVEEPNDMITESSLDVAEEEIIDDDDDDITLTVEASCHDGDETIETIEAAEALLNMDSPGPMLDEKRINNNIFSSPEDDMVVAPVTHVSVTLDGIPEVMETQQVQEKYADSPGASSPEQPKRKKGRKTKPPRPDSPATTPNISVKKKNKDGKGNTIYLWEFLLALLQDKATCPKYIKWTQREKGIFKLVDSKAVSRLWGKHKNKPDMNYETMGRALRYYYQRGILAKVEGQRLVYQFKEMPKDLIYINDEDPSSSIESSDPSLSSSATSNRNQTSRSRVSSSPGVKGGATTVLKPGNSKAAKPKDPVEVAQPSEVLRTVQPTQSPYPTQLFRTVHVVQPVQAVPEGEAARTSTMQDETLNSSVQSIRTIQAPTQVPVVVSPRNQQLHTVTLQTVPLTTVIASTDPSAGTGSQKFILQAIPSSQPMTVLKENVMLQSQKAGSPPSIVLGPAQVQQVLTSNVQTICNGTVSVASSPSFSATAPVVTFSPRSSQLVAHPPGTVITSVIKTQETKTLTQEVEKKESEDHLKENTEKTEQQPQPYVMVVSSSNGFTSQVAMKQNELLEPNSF
# Chain of ETV5 (P41161 whole entry): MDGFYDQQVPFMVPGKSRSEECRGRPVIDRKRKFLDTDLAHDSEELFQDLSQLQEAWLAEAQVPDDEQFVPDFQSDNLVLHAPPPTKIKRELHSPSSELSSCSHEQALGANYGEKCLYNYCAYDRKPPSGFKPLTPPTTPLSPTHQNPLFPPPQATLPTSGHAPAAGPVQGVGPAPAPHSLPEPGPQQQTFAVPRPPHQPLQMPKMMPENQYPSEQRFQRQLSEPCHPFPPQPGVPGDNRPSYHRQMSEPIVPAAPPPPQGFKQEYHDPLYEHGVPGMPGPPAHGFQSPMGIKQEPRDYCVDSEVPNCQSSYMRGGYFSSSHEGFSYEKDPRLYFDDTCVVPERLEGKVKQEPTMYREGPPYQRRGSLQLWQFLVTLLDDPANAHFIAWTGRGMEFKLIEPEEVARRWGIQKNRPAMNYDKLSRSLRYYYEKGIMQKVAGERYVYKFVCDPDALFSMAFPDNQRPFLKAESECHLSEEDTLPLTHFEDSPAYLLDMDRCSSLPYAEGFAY
sequence,measurement,setting,value
ATATGT,binding signal,[1],"1.09 fold enrichment (6-mer frequency, TF over GST control)"
same,binding signal,[2],"1.08 fold enrichment (6-mer frequency, TF over GST control)"
same,binding signal,[3],"1.16 fold enrichment (6-mer frequency, TF over GST control)"
same,binding signal,[4],"1.1 fold enrichment (6-mer frequency, TF over GST control)"
same,binding signal,[5],"1.2 fold enrichment (6-mer frequency, TF over GST control)"
same,binding signal,[6],"1.13 fold enrichment (6-mer frequency, TF over GST control)"
same,binding signal,[7],"1.09 fold enrichment (6-mer frequency, TF over GST control)"
same,binding signal,[8],"1.18 fold enrichment (6-mer frequency, TF over GST control)"
same,binding signal,[9],"1.14 fold enrichment (6-mer frequency, TF over GST control)"
same,binding signal,[10],"1.11 fold enrichment (6-mer frequency, TF over GST control)"
same,binding signal,[11],"1.1 fold enrichment (6-mer frequency, TF over GST control)"
same,binding signal,[12],"1.18 fold enrichment (6-mer frequency, TF over GST control)"
same,binding signal,[13],"1.14 fold enrichment (6-mer frequency, TF over GST control)"
same,binding signal,[14],"1.21 fold enrichment (6-mer frequency, TF over GST control)"
same,binding signal,[15],"1.04 fold enrichment (6-mer frequency, TF over GST control)"
same,binding signal,[16],"1.14 fold enrichment (6-mer frequency, TF over GST control)"
same,binding signal,[17],"1.12 fold enrichment (6-mer frequency, TF over GST control)"
